# Measured values published in PubChem BioAssay (NCATS).
# Records with an inconclusive call do not appear. Unmarked numbers belong to inactive results. Calls of active or inactive are those of the source. Unless noted, calls follow the shape of the full dose curve.
# System: not listed separately
# Assay: qHTS for Inhibitors of the Functional Ribonucleoprotein Complex (vRNP) of Lymphocytic Choriomeningitis Arenaviruses (LCMV): Viability assay - alamar blue signal for LCMV Primary Screen (AID 1347085; calls by dose curve; tested in HEK293 reporter line; also: nearly all actives have a fitted effect of over 80% in size)
# Conditions: alamar blue viability counter-screen, LCMV vRNP screen cells; series mostly up to 57.5 µM; activity change, negative = lower viability: at the top concentration
# % is scaled to controls: 0 for no effect and ±100 for the full control effect.
Compound,Potency,"activity change, negative = lower viability"
NC(N)=NC(=O)c1nc(Cl)c(N)nc1N,inactive,–
CC(C)C(=O)OCc1cccc(OC(=O)[C@@H]2N3C(=O)[C@@H](NC(=O)Cc4ccccc4)[C@H]3SC2(C)C)c1,–,13.2%
c1ccc(CCNc2nc(-c3ccccc3)cs2)cc1,–,-24.3%
O=C(CCCN1CCN(c2ccccn2)CC1)c1ccc(F)cc1,–,10.2%
CCc1oc2ccccc2c1C(=O)c1cc(Br)c(O)c(Br)c1,–,1.87%
COC1=C(OC)C(=O)C(CCCCCCCCCCO)=C(C)C1=O,inactive,–
CCN(CC)CCOCCOC(=O)C1(c2ccccc2)CCCC1,inactive,–
NC(=O)c1ncn([C@@H]2O[C@H](CO)[C@@H](O)[C@H]2O)c1N,–,-0.883%
O=C(NCCc1c[nH]c2ccccc12)c1cccnc1,–,-3.31%
CCCOC(C(=O)OC1CCN(C)CC1)(c1ccccc1)c1ccccc1,–,-0.267%
c1ccc2[nH]c(-c3cscn3)nc2c1,inactive,–
C[N+]1(C)CCC(=C(c2ccccc2)c2ccccc2)CC1,–,4.18%
O=C(Nc1ccc([N+](=O)[O-])cc1)Nc1ccc([N+](=O)[O-])cc1,–,12.9%
CC(C)Cn1cnc2c1c(=O)n(C)c(=O)n2C,–,-1.11%
Nc1nc2ncc(CNc3ccc(C(=O)N[C@@H](CCC(=O)O)C(=O)O)cc3)nc2c(=O)[nH]1,inactive,–
C=CCc1cc(OC)c(O)c(C(=O)NCCO)c1,inactive,–
CCN(CC)CCSC(=O)C(c1ccccc1)c1ccccc1,–,7.35%
NC[C@H]1O[C@H](O[C@H]2[C@H](O)[C@@H](O[C@H]3O[C@H](CO)[C@@H](O)[C@H](N)[C@H]3O)[C@H](N)C[C@@H]2N)[C@H](N)[C@@H](O)[C@@H]1O,–,-15.5% [at 24.7 µM]
COc1cc(NS(=O)(=O)c2ccc(N)cc2)ncn1,–,4.27%
CO[C@]1(NC(=O)CSC(F)F)C(=O)N2C(C(=O)O)=C(CSc3nnnn3CCO)CO[C@H]21,–,-11.4%

Compound,Potency,"activity change, negative = lower viability"
O=[N+]([O-])c1nccn1CO[C@@H](CO)[C@H](O)CO,–,4.93%
CN1CCN(c2cc3c(nn2)Oc2ccccc2N3C)CC1,–,-3.37% [at 24.7 µM]
Cc1ncc([N+](=O)[O-])n1C,–,1.79%
CCCCN(CCCC)C(C(N)=O)c1ccc(OC)cc1 (stereo not given),–,11.4%
C=CC[N+]1([C@H]2C[C@H]3[C@@H]4CC[C@H]5C[C@H](OC(C)=O)[C@@H](N6CCCCC6)C[C@]5(C)[C@H]4CC[C@]3(C)[C@H]2OC(=O)CC)CCCCC1,–,-6.4%
Cc1c(C)c2c(c(C)c1OC(=O)CCC(=O)OCCO)CC[C@@](C)(CCC[C@H](C)CCC[C@H](C)CCCC(C)C)O2,–,-177%
CN1CCOC(c2ccccc2)c2ccccc2C1 (stereo not given),–,3.13%
CC1(C)O[C@@H]2C[C@H]3[C@@H]4C[C@H](F)C5=CC(=O)CC[C@]5(C)[C@H]4[C@@H](O)C[C@]3(C)[C@]2(C(=O)CO)O1,–,6.5%
CN(C)C(=O)Oc1cccc([N+](C)(C)C)c1,inactive,–
CO/N=C(\C(=O)O)c1csc(NC(=O)CCl)n1,–,0.109%
CC(C)(C)C(=O)OCOC(=O)C1N2C(=O)CC2S(=O)(=O)C1(C)C (stereo not given),–,1%
Nc1ccncc1N,–,-6.5%
CC(=O)N[C@H]1[C@H]([C@H](O)[C@H](O)CO)OC(C(=O)O)=C[C@@H]1N=C(N)N,–,12.8%
COc1ccc(CN(CCN(C)C)c2ccccn2)cc1,inactive,–
CC(=O)O[C@H]1CC[C@@]2(C)C(=CC[C@@H]3[C@@H]2CC[C@]2(C)C(C(C)=O)=CC[C@@H]32)C1,–,12.5%
C[N+](C)(C)CCOC(=O)CCC(=O)OCC[N+](C)(C)C,inactive,–
O=C1NC2CCCCN2C12CCN(CCCN1c3ccccc3CCc3ccc(Cl)cc31)CC2 (stereo not given),–,-7.45%
NS(=O)(=O)c1cc(C(=O)O)c(NCc2ccco2)cc1Cl,inactive,–
Cc1c(F)cc2c(=O)c(C(=O)O)cn3c2c1CCC3C (stereo not given),–,21.7%
CCN(CCCCOC(=O)c1ccc(OC)c(OC)c1)C(C)Cc1ccc(OC)cc1 (stereo not given),–,-118%

# Molecular target: Nucleoprotein (Lymphocytic choriomeningitis virus (strain Armstrong)) (UniProt P09992)
# Assay: qHTS for Inhibitors of the Functional Ribonucleoprotein Complex (vRNP) of Lymphocytic Choriomeningitis Arenaviruses (LCMV): LCMV Primary Screen - GLuc reporter signal (AID 1347086); also: nearly all actives have a fitted effect of over 70% in size
# Conditions: LCMV minigenome vRNP cell assay, Gaussia luciferase reporter; series mostly up to 57.5 µM; activity change, negative = inhibition: at the top concentration
# Nucleoprotein (Lymphocytic choriomeningitis virus (strain Armstrong)), sequence (P09992 whole entry, looked up): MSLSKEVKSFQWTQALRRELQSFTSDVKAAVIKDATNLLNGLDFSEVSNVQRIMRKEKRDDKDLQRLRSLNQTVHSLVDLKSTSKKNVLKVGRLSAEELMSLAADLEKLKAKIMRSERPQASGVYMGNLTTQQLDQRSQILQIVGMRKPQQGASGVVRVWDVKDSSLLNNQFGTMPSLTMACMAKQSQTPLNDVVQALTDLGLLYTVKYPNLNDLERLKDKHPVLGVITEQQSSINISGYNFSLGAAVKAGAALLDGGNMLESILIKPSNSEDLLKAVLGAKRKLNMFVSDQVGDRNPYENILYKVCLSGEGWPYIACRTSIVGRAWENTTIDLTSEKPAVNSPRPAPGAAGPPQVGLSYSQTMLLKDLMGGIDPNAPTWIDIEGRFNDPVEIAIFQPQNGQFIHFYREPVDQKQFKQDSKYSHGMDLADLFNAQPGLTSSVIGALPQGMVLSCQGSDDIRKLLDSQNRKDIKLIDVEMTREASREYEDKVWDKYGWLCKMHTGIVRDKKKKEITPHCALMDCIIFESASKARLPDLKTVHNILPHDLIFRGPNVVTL
Compound,Potency,"activity change, negative = inhibition"
NC(N)=NC(=O)c1nc(Cl)c(N)nc1N,inactive,–
CC(C)C(=O)OCc1cccc(OC(=O)[C@@H]2N3C(=O)[C@@H](NC(=O)Cc4ccccc4)[C@H]3SC2(C)C)c1,–,10.1%
c1ccc(CCNc2nc(-c3ccccc3)cs2)cc1,–,-38.4%
O=C(CCCN1CCN(c2ccccn2)CC1)c1ccc(F)cc1,–,-5.79%
CCc1oc2ccccc2c1C(=O)c1cc(Br)c(O)c(Br)c1,–,0.0296%
COC1=C(OC)C(=O)C(CCCCCCCCCCO)=C(C)C1=O,inactive,–
CCN(CC)CCOCCOC(=O)C1(c2ccccc2)CCCC1,inactive,–
NC(=O)c1ncn([C@@H]2O[C@H](CO)[C@@H](O)[C@H]2O)c1N,–,1.83%
O=C(NCCc1c[nH]c2ccccc12)c1cccnc1,–,-15.7%
CCCOC(C(=O)OC1CCN(C)CC1)(c1ccccc1)c1ccccc1,–,1.26%
c1ccc2[nH]c(-c3cscn3)nc2c1,inactive,–
C[N+]1(C)CCC(=C(c2ccccc2)c2ccccc2)CC1,–,2.33%
O=C(Nc1ccc([N+](=O)[O-])cc1)Nc1ccc([N+](=O)[O-])cc1,–,20.5%
CC(C)Cn1cnc2c1c(=O)n(C)c(=O)n2C,–,9.72%
Nc1nc2ncc(CNc3ccc(C(=O)N[C@@H](CCC(=O)O)C(=O)O)cc3)nc2c(=O)[nH]1,inactive,–
C=CCc1cc(OC)c(O)c(C(=O)NCCO)c1,inactive,–
CCN(CC)CCSC(=O)C(c1ccccc1)c1ccccc1,–,11.1%
NC[C@H]1O[C@H](O[C@H]2[C@H](O)[C@@H](O[C@H]3O[C@H](CO)[C@@H](O)[C@H](N)[C@H]3O)[C@H](N)C[C@@H]2N)[C@H](N)[C@@H](O)[C@@H]1O,–,-13.4% [at 24.7 µM]
COc1cc(NS(=O)(=O)c2ccc(N)cc2)ncn1,–,0.558%
CO[C@]1(NC(=O)CSC(F)F)C(=O)N2C(C(=O)O)=C(CSc3nnnn3CCO)CO[C@H]21,–,7.3%

Compound,Potency,"activity change, negative = inhibition"
O=[N+]([O-])c1nccn1CO[C@@H](CO)[C@H](O)CO,–,15.5%
CN1CCN(c2cc3c(nn2)Oc2ccccc2N3C)CC1,–,-7.05% [at 24.7 µM]
Cc1ncc([N+](=O)[O-])n1C,–,35%
CCCCN(CCCC)C(C(N)=O)c1ccc(OC)cc1 (stereo not given),–,8.46%
C=CC[N+]1([C@H]2C[C@H]3[C@@H]4CC[C@H]5C[C@H](OC(C)=O)[C@@H](N6CCCCC6)C[C@]5(C)[C@H]4CC[C@]3(C)[C@H]2OC(=O)CC)CCCCC1,–,21.8%
Cc1c(C)c2c(c(C)c1OC(=O)CCC(=O)OCCO)CC[C@@](C)(CCC[C@H](C)CCC[C@H](C)CCCC(C)C)O2,–,-98.8%
CN1CCOC(c2ccccc2)c2ccccc2C1 (stereo not given),–,-1.15%
CC1(C)O[C@@H]2C[C@H]3[C@@H]4C[C@H](F)C5=CC(=O)CC[C@]5(C)[C@H]4[C@@H](O)C[C@]3(C)[C@]2(C(=O)CO)O1,–,12%
CN(C)C(=O)Oc1cccc([N+](C)(C)C)c1,inactive,–
CO/N=C(\C(=O)O)c1csc(NC(=O)CCl)n1,–,2.39%
CC(C)(C)C(=O)OCOC(=O)C1N2C(=O)CC2S(=O)(=O)C1(C)C (stereo not given),–,13.5%
Nc1ccncc1N,–,-8.23%
CC(=O)N[C@H]1[C@H]([C@H](O)[C@H](O)CO)OC(C(=O)O)=C[C@@H]1N=C(N)N,–,0.234%
COc1ccc(CN(CCN(C)C)c2ccccn2)cc1,inactive,–
CC(=O)O[C@H]1CC[C@@]2(C)C(=CC[C@@H]3[C@@H]2CC[C@]2(C)C(C(C)=O)=CC[C@@H]32)C1,–,9.57%
C[N+](C)(C)CCOC(=O)CCC(=O)OCC[N+](C)(C)C,inactive,–
O=C1NC2CCCCN2C12CCN(CCCN1c3ccccc3CCc3ccc(Cl)cc31)CC2 (stereo not given),–,-26.3%
NS(=O)(=O)c1cc(C(=O)O)c(NCc2ccco2)cc1Cl,inactive,–
Cc1c(F)cc2c(=O)c(C(=O)O)cn3c2c1CCC3C (stereo not given),–,7.93%
CCN(CCCCOC(=O)c1ccc(OC)c(OC)c1)C(C)Cc1ccc(OC)cc1 (stereo not given),–,-72.7%
